Results taken from PubChem BioAssay.
Results filed as inconclusive are left out. Active and inactive are the calls of the source. Unless noted, cut-off not given; nearly all actives show AC50 up to about 26 µM.

Legend:
[1] = viability loss in pontine glioma line – cell-based, SU-DIPG-XXV, MIPE5.0, CellTiter-Glo, qHTS, dose response (AID 1347065); settings: CellTiter-Glo ATP luminescence;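 further: cells exposed to compound for 48 hours before ATP readout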
[2] = growth inhibition of DIPG cells – cell-based, MIPE4.0 library, CellTiter-Glo luminescence, qHTS (AID 1347066; cut-off not given, nearly all actives have AC50 up to about 30 µM;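 further: cells exposed to compound for 48 hours before readout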); settings: SU-DIPG-VI viability, CellTiter-Glo ATP luminescence
[3] = JHH-DIPG-1 glioma cell viability, MIPE5.0 library, CellTiter-Glo luminescence, qHTS (AID 1347067); settings: JHH-DIPG-1 glioma viability, CellTiter-Glo ATP luminescence;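 further: cells exposed to compound for 48 hours before readout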
[4] = growth inhibition of DIPG cells – cell-based, MIPE5.0 library, qHTS (AID 1347068; cut-off not given, nearly all actives have IC50 up to about 30 µM); settings: SU-DIPG-XXV viability
[5] = target: NAD(+) hydrolase SARM1 (Homo sapiens) (UniProt Q6SZW1); test: blocking NAD cleavage by SARM1 SAM-TIR – cell lysate, NAD-Glo luminescence (AID 1508614;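 active means compound whose remaining NAD level is above about 45 nM, limit read from the data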); settings: SAM-TIR HEK293T lysate NADase, at 1 µM, stronger effect = higher value
[6] = target: Mitogen-activated protein kinase 7 (Homo sapiens) (UniProt Q13164); test: Gal4-ERK5 driven luciferase induction – cell-based, HTS, primary screen (AID 1508626;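 active means luciferase signal above three times the same-plate solvent-only control wells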;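 further: luciferase driven by Gal4-ERK5 fusion binding five Gal4 sites before minimal TATA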); settings: HeLa Gal4-ERK5 transactivation, 18 h, at 5 µM, stronger effect = higher value
Sequence of Mitogen-activated protein kinase 7 (Homo sapiens) (Q13164 whole entry, looked up, the tested form may be a part): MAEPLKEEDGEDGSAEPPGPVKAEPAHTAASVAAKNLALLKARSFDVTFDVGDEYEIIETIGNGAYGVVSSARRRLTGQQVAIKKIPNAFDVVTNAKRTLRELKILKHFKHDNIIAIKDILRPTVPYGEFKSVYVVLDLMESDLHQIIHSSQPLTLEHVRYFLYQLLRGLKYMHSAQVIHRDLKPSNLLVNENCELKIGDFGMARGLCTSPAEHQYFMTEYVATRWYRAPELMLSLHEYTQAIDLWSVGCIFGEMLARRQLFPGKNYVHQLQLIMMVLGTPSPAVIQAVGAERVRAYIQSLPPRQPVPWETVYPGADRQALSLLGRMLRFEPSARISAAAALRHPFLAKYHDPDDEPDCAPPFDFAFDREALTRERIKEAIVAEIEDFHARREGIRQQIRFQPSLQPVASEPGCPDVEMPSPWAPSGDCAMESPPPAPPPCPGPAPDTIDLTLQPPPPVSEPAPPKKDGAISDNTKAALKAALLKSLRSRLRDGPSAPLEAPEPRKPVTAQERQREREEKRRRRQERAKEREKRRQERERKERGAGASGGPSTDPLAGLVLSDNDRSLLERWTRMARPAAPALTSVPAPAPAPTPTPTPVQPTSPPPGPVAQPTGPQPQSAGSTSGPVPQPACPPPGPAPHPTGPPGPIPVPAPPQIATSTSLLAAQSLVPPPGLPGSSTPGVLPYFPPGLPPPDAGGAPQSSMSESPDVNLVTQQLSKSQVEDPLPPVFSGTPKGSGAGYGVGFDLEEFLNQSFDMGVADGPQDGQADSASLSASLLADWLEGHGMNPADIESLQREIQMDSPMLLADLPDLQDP

Sequence of NAD(+) hydrolase SARM1 (Homo sapiens) (Q6SZW1 whole entry, looked up, the tested form may be a part): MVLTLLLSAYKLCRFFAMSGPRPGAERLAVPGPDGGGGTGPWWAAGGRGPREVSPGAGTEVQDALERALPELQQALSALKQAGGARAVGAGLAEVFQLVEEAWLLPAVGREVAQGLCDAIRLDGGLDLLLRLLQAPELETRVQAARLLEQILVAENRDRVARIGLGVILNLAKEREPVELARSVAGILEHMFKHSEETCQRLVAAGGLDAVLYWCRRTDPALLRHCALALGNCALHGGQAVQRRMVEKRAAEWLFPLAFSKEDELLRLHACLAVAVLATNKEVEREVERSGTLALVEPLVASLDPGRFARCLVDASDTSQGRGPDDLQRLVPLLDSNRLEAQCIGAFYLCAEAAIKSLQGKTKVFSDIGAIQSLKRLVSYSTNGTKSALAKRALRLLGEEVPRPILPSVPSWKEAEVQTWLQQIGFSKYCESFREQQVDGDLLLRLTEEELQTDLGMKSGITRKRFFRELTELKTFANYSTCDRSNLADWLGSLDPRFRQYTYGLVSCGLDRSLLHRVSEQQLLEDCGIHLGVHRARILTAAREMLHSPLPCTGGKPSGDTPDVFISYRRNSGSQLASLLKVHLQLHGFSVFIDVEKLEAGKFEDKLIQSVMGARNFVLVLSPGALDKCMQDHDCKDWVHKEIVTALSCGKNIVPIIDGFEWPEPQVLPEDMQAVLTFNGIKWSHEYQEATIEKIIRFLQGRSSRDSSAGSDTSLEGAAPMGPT

C[N+]1(C)[C@@H]2CC(OC(=O)[C@H](CO)c3ccccc3)C[C@H]1[C@@H]1O[C@@H]12 (stereo partly specified)
inactive: outcome [1] | outcome [2] | outcome [3] | outcome [4] | remaining NAD [5] 10 nM | luciferase signal [6] 32 AU
